The results in this text go back to publication PMC5540273 (PLoS ONE, 2017).

Among the test systems are PAK3; PAK4; PAK6; PAK7; PDGFRA; PDGFRB; PDPK1.
What all share (details): concentration: 1 μM, replicates: in singlicate; n = 1
For a further assay, the system named is T1, PCTK1.
T1 construct: gene CDK16

Another assay deals with T2, PCTK2.
T2 construct: gene CDK17

A further assay concerns T3, PCTK3.
T3 construct: gene CDK18

The structures appear in SMILES notation.
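Note: KINOMEscan kinase panel screen.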

Regarding `CCc1ccc(-c2ccc3c(c2)-c2n[nH]cc2S(=O)(=O)N3C)cc1`, the “%Inh” value with PAK3, in the assay with PAK4, in the assay with PAK6, in the assay with PAK7, with PCTK1 and in the assay on PCTK2 was 0% throughout. In addition, the “%Inh” value with PCTK3 is 0%; in the assay on PDGFRA, 0%; in the assay with PDGFRB it was 7%; in the assay on PDPK1 it was 4%.

`CC(C)c1cc(-c2ccc3c(N)n[nH]c3c2)nc(N)n1` [GSK2250882]: the “%Inh” value in the assay on PAK3 worked out at 0%; with PAK4 it was 0%; in the assay on PAK6, 0%; with PAK7 it was 6%; in the assay on PCTK1 it was 0%; in the assay on PCTK2, 9%. Besides, the “%Inh” value with PCTK3 worked out at 11%; in the assay with PDGFRA, 0%; with PDGFRB it was 18%; in the assay on PDPK1, 74%.

Turning to `Fc1ccc(-c2nn3cccc(F)c3c2-c2ccncc2)cc1` [GW475620], the “%Inh” value in the assay with PAK3 is reported as 20%; with PAK4, 0%; with PAK6, 0%; in the assay with PAK7 it was 0%; with PCTK1, 6%; in the assay on PCTK2, 0%. Moreover, the “%Inh” value came out at 0% in the assay on PCTK3, 0% in the assay with PDGFRA, 3% with PDGFRB and 0% in the assay on PDPK1.

Regarding `CC[C@@H]1CO[C@H](C(=O)Nc2ccccc2)CN1c1cc(-c2ccc3c(N)n[nH]c3c2)nc(NC)n1` [GSK2376236], the “%Inh” value in the assay on PAK3 is 0%; with PAK4 it was 0%; with PAK6 it was 3%; with PAK7, 7%; in the assay with PCTK1 it was 3%; in the assay on PCTK2, 11%. In addition, the “%Inh” value with PCTK3 stood at 0%; in the assay on PDGFRA it was 0%; with PDGFRB, 20%; in the assay with PDPK1, 94.6%.

Take `CCCCc1nn2ncccc2c1-c1ccnc(NC2CC2)n1` [GW684374]: the “%Inh” value with PAK3 was determined as 0%; in the assay on PAK4, 0%; in the assay with PAK6, 0%; in the assay on PAK7, 0%; in the assay with PCTK1, 7%; with PCTK2 it was 0%. Moreover, the “%Inh” value in the assay on PCTK3 worked out at 15%; with PDGFRA, 0%; in the assay on PDGFRB, 68%; in the assay on PDPK1, 0%.
